Vaccinia Venus = inhibitors of vaccinia virus (Venus reporter); Vaccinia virus Venus reporter expression, fluorescence; Potency, µM (series often up to 36.5 µM), without a hit: at the highest dose activity change, negative = inhibition, most hits filed as inhibitors; 330,000 compounds, 0.46% hits; calls by dose curve; tested in A549 cells; also: potency is read from the fitted curve at half-maximal effect; nearly all actives have a fitted effect of over 30% in size
FMDV inh = blocks foot and mouth disease virus; FMDV antiviral cell-based qHTS; Potency, µM (top dose mostly 57.9 µM), for the others: top-dose activity change, negative = inhibition, most hits filed as inhibitors; 410,000 compounds, 1.2% hits; calls by dose curve; tested in HEK293T cells; also: read-out not given here; potency is read from the fitted curve at half-maximal effect; nearly all actives have a fitted effect of over 45% in size
MARV entry inh = inhibitors of Marburg virus binding or cell entry. 300,000 compounds, 1.8% hits. Marburg virus pseudotyped entry inhibition, cell reporter. Potency, µM (titrated, usually from 37.8 µM), for the others: top-dose activity change, negative = inhibition, usual class: inhibitors. AID 540276; calls by dose curve; tested in HEK293 cells; also: potency is read from the fitted curve at half-maximal effect
HCMV inh = inhibitors of human cytomegalovirus | activity change, negative = inhibition, % at 57.5 µM | HFF cells, HCMV-luciferase reporter, 72 h; stronger effect = lower value | 410,000 compounds, 4.5% hits | AID 1259415; in the data active = activity change below about -60%; inconclusive = no clear call, values can overlap the other calls; inactive = above about -39%
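Two compound doses tested in HFFs infected with HCMV-luciferase, MOI 1 PFU/cell, 72 h at 37C. Lysate luminescence read with OneGlo; data normalized against buffer-only and 10uM Salinomycin inhibitor controls.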
LASV entry inh = Lassa virus entry inhibition; Lassa virus pseudotype entry inhibition, cell reporter; Potency, µM (series often up to 37.9 µM), for inactives: top-dose activity change, negative = inhibition, hits mostly inhibitors; 300,000 compounds, 1.2% hits; AID 540256; calls by dose curve; tested in HEK293 cells; also: potency is read from the fitted curve at half-maximal effect; nearly all actives have a fitted effect of over 50% in size
Vaccinia mCherry = inhibitors of vaccinia virus infection (mCherry reporter signal) | Potency, µM (doses to about 36.5 µM), for inactives: at the top dose activity change, negative = inhibition, actives largely listed as inhibitors | 310,000 compounds, 0.63% hits | Vaccinia virus mCherry reporter infection, fluorescence | AID 720579; calls by dose curve; tested in A549 cells; also: potency is read from the fitted curve at half-maximal effect; nearly all actives have a fitted effect of over 35% in size
The depositor's hits bear a star; i = inactive; ? = inconclusive; / = not tested or not shown; ! = a repeat was not active; [ ] = dose if it differs, or a comment. An excerpt weighted towards active compounds, which were near 6.5% of everything screened. % is scaled to controls: 0 for no effect and ±100 for the full control effect.

SMILES	Vaccinia Venus	FMDV inh	MARV entry inh	HCMV inh	LASV entry inh	Vaccinia mCherry
O=C(O)CCCC(=O)OCCCCc1cccs1	/	6.3%	2.4%	-21.6	7.9%	/
N#CC(C#N)=c1ccc2c(c1)NC1(CCCCC1)N=2	-36.1%	25.1µM*	?	-84.5*	?	-25.3%
COc1ccc(CCNC(=O)C(=O)NCC2CCCN2S(=O)(=O)c2ccc(OC)cc2)cc1 (centres undefined)	-19.3%	?	?	-7.6	?	-1.2%
CN1C(=S)S[C@@H](N(O)C(=O)Nc2ccccc2)C1(C)C	/	/	2.0%	/	/	/
Cc1ccc(C)c(N2CCN(c3ncnc4c3nc3n4CCCC3)CC2)c1	-4.8%	?	/	48.5	16.1%[46.1 µM]	-13.2%
CCN1CCN(C(=O)c2ccc(COc3cccc(Cl)c3)o2)CC1	-8.3%	-17.9%	-3.3%[46.1 µM]	-68.8*	?	-12.2%
COc1ccc(Nc2nc(N)c3cc(OC)c(OC)cc3n2)cc1	-8.8%[7.34 µM]	-0.6%	11.2µM*	-35.9	18.6%[46.1 µM]	-15.7%[7.34 µM]
Cc1cnc(-n2ncc(C(=O)N(C)CCc3ccccn3)c2-c2cccs2)nc1-c1ccc(F)cc1	-5.2%	-14.5%	/	/	/	-16.6%
Cn1nnc2cc(NC(=O)Nc3ccccc3F)ccc21	-9.8%	1.5%	/	39.7	/	-4.1%
CC(=O)C1=C(c2ccccc2)N(C(C)=O)n2c(nnc2C2CCCCC2)S1	-5.6%[7.34 µM]	-27.4%	/	-95.3*	?	-13.0%[7.34 µM]
CCOC(=O)CNc1nc(-c2ccncc2)nc2ccccc12	-14.5%	-23.7%	11.2µM*	67.5	24.2%	-22.1%
CCNc1ncc2nc(-c3ccccc3)c(=O)n(C3CC3)c2n1	/	6.0%	/	/	/	/
O=C(C#Cc1ccccc1)Nc1ccc(F)cc1	?	11.3%	?	-102.2*	?	?
Cc1cccc(C)c1NC(=O)Cn1c(=O)n(Cc2ccc(C(=O)NCc3ccco3)cc2)c(=O)c2sccc21	7.7%	-19.3%	2.7%[46.1 µM]	-66.1*	?	-9.5%
CCS(=O)(=O)CCSc1nc(C)cc(C)c1C#N	-11.4%	/	-28.3%	-27.4	?	-13.0%
COc1ccc(CN2C[C@]3(CO)OC(CO)C[C@H]3[S+]2(=O)[O-])cc1 (some centres undefined)	/	/	/	/	5.1%[46.1 µM]	/
N#Cc1ccc(-c2ccc(Cl)cc2)nc1SCC(=O)c1cccc(Cl)c1	-16.5%	-7.1%	0.1%	-60.9*	6.6%	-16.3%
O=C(NCc1cccs1)C1CCN(c2ccc(S(=O)(=O)N3CCOCC3)cc2Cl)CC1	-28.7%	-11.7%	1.12µM*!	-86.3*	?	i
Cc1ccc(O)c(CNCCNCc2cc(C)ccc2O)c1	-10.4%	-19.6%	/	-67.4*	/	?
CC(=O)OC[C@H]1O[C@H](C#Cc2ccccc2Cl)C=C[C@H]1OC(C)=O	/	/	-1.2%[14.2 µM]	/	/	/
O=C(CSc1ncccn1)NCC1Cc2cccc(-c3ncccn3)c2O1 (centres undefined)	-6.6%	6.2%	/	/	/	-13.8%
c1ccc(C[n+]2ccc3ccccc3c2)cc1	-11.7%	-27.1%	-15.3%	-24.7	-4.5%	-19.9%
COc1cccc(N(C(=O)c2cnccn2)C(C(=O)NC2CCCCC2)c2ccc(Cl)cc2)c1 (centres undefined)	-25.8%	8.1%	-7.1%	-19.7	-17.0%	-23.7%
O=S(=O)(NCc1cccnc1)c1ccc(Br)c2ccccc12	-12.9%	29.3%	-1.5%[46.1 µM]	-62.8*	4.0%	-7.2%
COc1ccc(N/C=C2\C(=O)CCc3c2oc2cc(Cl)c(O)c(Cl)c32)cc1	/	-24.4%	/	-61.9*	/	/
SMILES	Vaccinia Venus	FMDV inh	MARV entry inh	HCMV inh	LASV entry inh	Vaccinia mCherry
COC1=CC(=O)C(OC)=C(OC)C1=O	-29.3%	?	?	?	15.8µM*	?
COc1ccc(CCNC(=O)C(=O)NCC(c2cccs2)S(=O)(=O)c2ccc(C)cc2)cc1 (centres undefined)	-7.0%	20µM*	/	-16.1	?	-11.1%
O=C(N(CC1CCCCC1)C1=NCCCC1)C12CC3CC(CC(C3)C1)C2	/	/	-19.3%	/	/	/
Cc1ccc(CNC(=O)Cn2cc3c(n2)-c2c(oc(C(=O)N4CCOCC4)c2C)CC3)cc1	-16.9%	?	/	?	-18.4%[46.1 µM]	-21.3%
CC(C)(C)NC(=O)N1c2ccccc2Sc2ccccc21	/	-32.8%	/	-60.4*	/	/
CCC(C)NC(=O)c1c(N)n(/N=C/c2cccnc2)c2nc3ccccc3nc12 (centres undefined)	/	11.7%	25.9µM*	-2.4	-36.8%	/
CCCc1nc(SCC(=O)N2CCCC2)c2ccccc2n1	/	?	-19.2%	-89.2*	?	/
c1ccc(-c2[nH]ncc2-c2ccnc(-c3ccc(OCCN4CCOCC4)cc3)c2)nc1	/	/	/	/	6.0%	/
CC1(c2cccc(Br)c2)NC(=O)N(CC(=O)Nc2ccc3c(c2)OCCO3)C1=O (centres undefined)	/	-32.1%	/	-28.9	/	/
Cc1cc(C(=O)NNC(=O)c2c(-c3c(Cl)cccc3Cl)noc2C)no1	-5.2%	-7.6%	27.4%	3.5	6.6%	-16.2%
Cc1cccc(C)c1NC(=O)CN(C)C(=O)C1CCN(c2ncnc3sc(C)c(C)c23)CC1	?	?	?	?	-11.9%	?
COC(=O)Cn1c(=NC(=O)c2ccc([N+](=O)[O-])s2)sc2cc(Br)ccc21	/	/	0.0%	/	-0.5%	/
Cc1cc(N2CCC(C(=O)N3CCN(c4cccc(C)c4C)CC3)CC2)n2ncnc2n1	-28.6%	-16.0%	?	-88.6*	-15.8%	?
O=C(COC(=O)c1ccc(F)c(S(=O)(=O)N2CCOCC2)c1)Nc1ccc2[nH]c(=O)[nH]c2c1	/	-10.7%	/	2.2	/	/
CC(C)C[C@H]1CN([C@@H](CC(C)C)CN2CCCC2CN2C(=S)NC[C@@H]2Cc2ccc(O)cc2)C(=S)N1CC1CCCCC1 (some centres undefined)	?	?	/	-107.4*	/	?
Cc1cc(NC(=O)c2ccc(Br)o2)ccc1NC(=O)c1ccco1	3.8%	22.6%	26.9%[46.1 µM]	-88.9*	19.7%[46.1 µM]	-6.1%
Cc1ccn2c(Nc3ccccc3C)c(-c3ccccn3)nc2c1	?	?	?	-81.5*	?	7.94µM*
Cc1ccc(CN2CC(C(=O)OCc3ccccc3Cl)CC2=O)cc1 (centres undefined)	2.3%	-1.8%	2.4%	-18.4	6.4%	-6.4%
O=C(N/N=C/c1ccc([N+](=O)[O-])s1)C(O)c1ccccc1 (centres undefined)	/	43.2%	-11.3%	-91.0*	?	/
N#CC(c1cccc(C(F)(F)F)c1)(c1ncc(C(F)(F)F)cc1Cl)N1CCOCC1 (centres undefined)	/	-24.5%	-19.8%	-63.7*	?	/
CCOc1cc(/C=N/Nc2cc(C)nc(-n3nc(C)cc3C)n2)ccc1O	/	?	/	-77.7*	/	/
Cc1cc2c(=O)n(Cc3ccco3)c(SCC(=O)N3CCCc4ccccc43)nc2s1	?	/	?	-88.0*	?	?
